Measurements published in PubChem BioAssay AID1745849 (National Center for Advancing Translational Sciences (NCATS), 2022).
Among all 2,100 compounds or so, about 320 (15%) were called active. Inconclusive results (about 52%) are left out. The call rests on the fitted dose curve; in most records, active means well fitted cell-killing curve with a large enough effect; inconclusive means small, poorly fitted or top-dose-only effect, or effect the other way; inactive means flat fitted curve, though single readings scatter. The list shows a part of the results. Entries that show only a call come without a potency.

Assay: Viability Counterscreen for CMV-Luciferase Assay of Inhibitors of ATXN expression; further: nearly all actives have a fitted effect of over 55% in size
Conditions: HEK-293 CMV-luciferase cells viability, protease fluorescence, 24 h
Excerpt: PI: Daniel Scoles Ph.D. University of Utah School of Medicine, Salt Lake City, Utah MLPCN Grant: NS073009 Spinocerebellar ataxia type 2 (SCA2) is a multisystem neurodegenerative disease caused by a dominantly acting mutation leading to expansion of a polyQ domain in the ataxin-2 protein (ATXN2). SCA2 patients develop progressive ataxia and later lose function in other neuronal systems. Prominent parkinsonian signs develop in some patients. Like many neurodegenerative disorders, no symptomatic or disease-modifying treatments are known. The primary objective of the proposed research is to identify compounds inhibiting ATXN2 expression and to test them for efficacy in SCA2 mouse models. We have developed a cell-based assay paired with an in vivo mouse model using identical luciferase expression constructs. This approach takes advantage of an ATXN2-luciferase transgene, with the luciferase gene flanked by the upstream and downstream portions of the ATXN2 gene. Here we describe a 5-7 dose quantitative high thoroughput screen (qHTS) for compounds lowering ATXN2 expression. We screened the NIH Molecular Libraries Small Molecule Repository (MLSMR) and NCGC's mechanistically annotated (MIPE) and drug repurposing (NPC) collections of compounds for lowering expression of an ATXN2-luciferase reporter in HEK-293 cells. The assay is a multiplexed cell viability assay to ensure target reduction in the absence of cytotoxicity. Secondary qHTS assays included a CMV-luciferase reporter expressed in HEK-293 cells as well as a biochemical assay using recombinant luciferase to detect inhibitors of the reporter enzyme. Compounds that inhibit ATXN2 expression but is not cytotoxic were selected for confirmatory and secondary screens.
PROTOCOL TABLE (as described by Inglese J, Shamu CE and Guy RK. 2007) SEQUENCE No. (e.g., 1, 2, 3, etc.); […] (e.g., Cells, Incubation, Reagent, etc.); VALUE; DESCRIPTION. 1; Cells; 4 uL; white, solid bottom, 1536-well Greiner assay plate. 2; Incubation; 2 hr; 37 degree C in 5% humidified CO2. 3; Compounds; 23 nL; Kalypsis pintool (Wako USA) equipped with a 1536-well pin head. 4; Incubation; 24 hr; 37 degree C in 5% humidfified CO2. 5; Reagent; 1 uL; Gly-Phe-7-Amino-4-trifluoromethylcoumarin. 6; Incubation; 30 min; 37 degree C in 5% humidfified CO2. 7; Detection; Fluorescence; Viewlux plate reader (PerkinElmer). 8; Reagent; 3 uL; SteadyGlo luciferase solution (Promega). 9; Incubation; 5 min; room temperature. 10; Detection; Luminescence; ViewLux plate reader (PerkinElmer). NOTES (numbers refer to Sequence numbers above) 1. HEK-293 cells expressing CMV-luciferase reporter (designated as SC cells) were suspended in phenol-red free DMEM and dispensed in assay plates using a Multidrop Combi dispenser (Thermo Fisher Scientific). 2. Assay plates were incubated. Evaporation was prevented by covering assay plates with metal lids containing holes to allow gas diffusion. 3. Compounds were added in a dose response manner with the final concentrations of 57, 11.4, 2.28, 0.46, 0.091, 0.018, 0.0037 uM. Vehicle-only plates, with DMSO being pin-transferred to columns 5-48, were inserted uniformly at the beginning and the end of each library to monitor and record any shifts in assay performance. 5. 125 uM Gly-Phe-7-Amino-4-trifluoromethylcoumarin (MP Biomedicals) working concentration was used at a final concentration of 25 uM. 7. To assess cell viability; the assay plates were read using the ViewLux high-throughput CCD imager (PerkinElmer), wherein single end-point fluorescence measurement was acquired (excitation 405/10; emission 540/25 nm). 8. Detection reagent SteadyGlo Luciferase (Promega) was added to the assay plate. 10. Luminescence is then measured on the ViewLux imager equipped with a clear emission filter using a 2 sec exposure. […]
Potency means the concentration at half of the fitted maximal effect.

Q: With `CC(=O)N1CCN(c2ccc(Oc3ccc([N+](=O)[O-])c(C(F)(F)F)c3)cc2)CC1` as the molecule, how does the Potency read?
A: inactive

Q: With `COc1cc(C)c(C(=O)CC(=O)c2c(C)cc(OC)cc2C)c(C)c1` as the molecule, how does the Potency read?
A: inactive

Q: With `CC(C)COc1cccc(C(=O)N(CC(=O)Nc2ccccc2C(F)(F)F)Cc2ccco2)c1` as the molecule, how does the Potency read?
A: inactive

Q: Which Potency does the source give for `COc1ccc2c(c1)C(SCC(=O)NCCc1ccc(Cl)cc1)CC(C)(C)O2` (stereo not drawn) here?
A: inactive

Q: For `CCOC(=O)N1CCN(S(=O)(=O)c2ccc(C(=O)NNc3nc4c(C)cc(C)cc4s3)cc2)CC1`, which Potency is on record?
A: 1.58 µM (active)

Q: For `Cc1ccc(F)cc1-c1cc2nc(NCCCN(C)C)n(C)c(=O)c2s1`, which Potency is on record?
A: inactive

Q: For `CN(C)CCNc1ncnc2c1sc1nc(N3CCOCC3)c3c(c12)CC(C)(C)SC3`, which Potency is on record?
A: 17.8 µM (active)

Q: Which Potency does the source give for `CC(C)(C)c1ccc(OCCn2nc(C(=O)O)c3ccccc3c2=O)cc1` here?
A: inactive

Q: For `COc1cccc(/C=N/NC(=O)c2ccc(-c3ccccc3)cc2)c1O`, which Potency is on record?
A: inactive

Q: For `Cc1ccc(C(=O)N(C)CC(=O)Nc2ccc(Cl)c(C(F)(F)F)c2)cc1S(=O)(=O)N1CCCCC1`, which Potency is on record?
A: 20 µM (active)

Q: Which Potency does the source give for `O=C(Nc1cccc2cccnc12)c1csc(COCCO)n1` here?
A: inactive

Q: Which Potency does the source give for `COc1ccc(-n2nc(C(=O)NCC(=O)Nc3cccc(Cl)c3)c3ccccc3c2=O)cc1OC` here?
A: inactive

Q: Which Potency does the source give for `Cc1cc(Oc2ccc(Cl)cc2)nc(-c2ccccn2)n1` here?
A: inactive

Q: With `O=c1c(Cc2ccccc2)c(O)nc2n1CCS2` as the molecule, how does the Potency read?
A: inactive

Q: Which Potency does the source give for `Cc1ccsc1/C=C/C1=Cc2c(sc(NC(=O)CSc3n[nH]c(N)n3)c2C#N)C(C)(C)C1` here?
A: inactive

Q: With `O=C(CSc1n[nH]c(-c2ccccn2)n1)Nc1cccc(Cl)c1` as the molecule, how does the Potency read?
A: 10 µM (active)

Q: With `COc1cc(OC)cc(-c2cc3nc(C)c(CCC(=O)NCc4ccccc4)c(C)n3n2)c1` as the molecule, how does the Potency read?
A: inactive

Q: For `CCN1CC2=C(OC(N)=C(C#N)C2c2cccs2)/C(=C\c2cccs2)C1` (stereo not drawn), which Potency is on record?
A: inactive

Q: With `O=C(Nc1ccc(NC(=O)c2ccc(Cl)cc2Cl)cc1)c1cccs1` as the molecule, how does the Potency read?
A: inactive

Q: Which Potency does the source give for `O=C(CN1C(=O)C2CCCCC2C1=O)Nc1nc(-c2ccccn2)cs1` (stereo not drawn) here?
A: 17.8 µM (active)

Q: For `O=C(N/N=C/c1ccc([N+](=O)[O-])s1)c1ccccc1Br`, which Potency is on record?
A: 20 µM (active)

Q: Which Potency does the source give for `O=C(Nc1nc(-c2ccccn2)cs1)c1ccc(F)c(S(=O)(=O)N2CCOCC2)c1` here?
A: 5.01 µM (active)

Q: For `Cc1csc2ncnc(NC3CCN(Cc4ccccc4)CC3)c12`, which Potency is on record?
A: inactive

Q: With `Cc1ccc(S(=O)(=O)c2nc(S(C)(=O)=O)sc2N2CCCCC2C)cc1` (stereo not drawn) as the molecule, how does the Potency read?
A: inactive

Q: Which Potency does the source give for `CCCC(=O)Nc1ccc2nc(SCC(=O)N3CCCC3)sc2c1` here?
A: inactive

Q: For `OC(CNCCc1ccccc1)COc1ccc(OCC(O)CNCCc2ccccc2)cc1` (stereo not drawn), which Potency is on record?
A: 28.2 µM (active)

Q: With `COc1ccc(Br)cc1C(=O)Nc1ccccc1N1CCN(C(=O)c2ccccc2)CC1` as the molecule, how does the Potency read?
A: inactive

Q: Which Potency does the source give for `O=S(=O)(c1ccc(F)cc1)c1snnc1-c1ccccc1` here?
A: 10 µM (active)
